# Experimental data reported in the supplement of paper PMC8728848.
# The sample as a whole holds a higher share of the strongest signals than the screen did.
# Assays:
# Test in all cases: glycan array binding signal (z-score within array); higher = stronger binding
# Settings in all cases: glycan notation: IUPAC condensed, linker removed; mutation: R276L
# [1] = target: Fuc(a1-2)Gal(b1-3)[Fuc(a1-4)]GlcNAc(b1-3)[Fuc(a1-3)[Gal(b1-4)]GlcNAc(b1-6)]Gal(b1-4)Glc
# Method in brief: (§1)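 Columns mapping to the same glycan were averaged after glycan names were converted to IUPAC-condensed notation. The data come from 3228 arrays in the Consortium for Functional Glycomics database, limited to those with an available protein sequence. Binding is reported as a within-array Z-score averaged across arrays of one protein sequence and across linkers.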
# [2] = target: Fuc(a1-2)Gal(b1-3)[Fuc(a1-4)]GlcNAc(b1-3)[Gal(b1-4)GlcNAc(b1-6)]Gal(b1-4)Glc
# Method in brief: as §1
# [3] = target: Fuc(a1-2)Gal(b1-4)GlcNAc(b1-2)Man(a1-3)[Fuc(a1-2)Gal(b1-4)GlcNAc(b1-2)Man(a1-6)]Man(b1-4)GlcNAc(b1-4)GlcNAc
# Method in brief: as §1
# [4] = target: Fuc(a1-2)Gal(b1-4)GlcNAc(b1-3)GalNAc
# Method in brief: as §1
# [5] = target: Fuc(a1-2)Gal(b1-4)GlcNAc(b1-3)[Fuc(a1-2)Gal(b1-4)GlcNAc(b1-6)]GalNAc
# Method in brief: as §1
# [6] = target: Fuc(a1-2)Gal(b1-4)GlcNAc6S
# Method in brief: as §1
# [7] = target: Fuc(a1-2)[GalNAc(a1-3)]Gal(b1-3)GalNAc(b1-3)Gal(a1-4)Gal(b1-4)Glc
# Method in brief: as §1
# [8] = target: Fuc(a1-2)[GalNAc(a1-3)]Gal(b1-3)GlcNAc
# Method in brief: as §1
# [9] = target: Fuc(a1-2)[GalNAc(b1-3)]Gal
# Method in brief: as §1
# [10] = target: Gal(a1-3)Gal(b1-3)[Fuc(a1-4)]GlcNAc(b1-2)Man(a1-3)[Gal(a1-3)Gal(b1-3)[Fuc(a1-4)]GlcNAc(b1-2)Man(a1-6)]Man(b1-4)GlcNAc(b1-4)GlcNAc
# Method in brief: as §1
# [11] = target: Gal(a1-4)GlcNAc
# Method in brief: as §1
# [12] = target: Gal(b1-2)Gal
# Method in brief: as §1
# [13] = target: Gal(b1-3)Gal
# Method in brief: as §1
# [14] = target: Gal(b1-3)GalNAc
# Method in brief: as §1
# [15] = target: Gal(b1-3)GalNAc(b1-3)Gal
# Method in brief: as §1
# [16] = target: Gal(b1-3)GalNAc(b1-4)Gal(b1-4)Glc
# Method in brief: as §1
# [17] = target: Gal(b1-3)GlcNAc
# Method in brief: as §1
# [18] = target: Gal(b1-3)GlcNAc(b1-2)Man(a1-3)[Gal(b1-3)GlcNAc(b1-2)Man(a1-6)]Man(b1-4)GlcNAc(b1-4)GlcNAc
# Method in brief: as §1
# [19] = target: Gal(b1-3)GlcNAc(b1-3)Gal(b1-4)Glc
# Method in brief: as §1
# [20] = target: Gal(b1-3)GlcNAc(b1-3)Gal(b1-4)GlcNAc(b1-2)[Gal(b1-3)GlcNAc(b1-3)Gal(b1-4)GlcNAc(b1-6)]Man(a1-6)[Gal(b1-3)GlcNAc(b1-3)Gal(b1-4)GlcNAc(b1-2)Man(a1-3)]Man(b1-4)GlcNAc(b1-4)[Fuc(a1-6)]GlcNAc
# Method in brief: as §1
# [21] = target: Gal(b1-3)[Neu5Ac(a2-6)]GalNAc
# Method in brief: as §1
# [22] = target: Gal(b1-4)GlcNAc(b1-2)Man(a1-3)Man(b1-4)GlcNAc(b1-4)GlcNAc
# Method in brief: as §1
# [23] = target: Gal(b1-4)GlcNAc(b1-2)Man(a1-3)[GlcNAc(b1-2)Man(a1-6)]Man(b1-4)GlcNAc(b1-4)GlcNAc
# Method in brief: as §1
# [24] = target: Gal(b1-4)GlcNAc(b1-2)[Gal(b1-4)GlcNAc(b1-4)]Man(a1-3)[GlcNAc(b1-4)][Gal(b1-4)GlcNAc(b1-2)[Gal(b1-4)GlcNAc(b1-6)]Man(a1-6)]Man(b1-4)GlcNAc(b1-4)GlcNAc
# Method in brief: as §1
# [25] = target: Gal(b1-4)GlcNAc(b1-3)Gal(b1-4)GlcNAc(b1-2)[Gal(b1-4)GlcNAc(b1-3)Gal(b1-4)GlcNAc(b1-6)]Man(a1-6)[Gal(b1-4)GlcNAc(b1-3)Gal(b1-4)GlcNAc(b1-2)Man(a1-3)]Man(b1-4)GlcNAc(b1-4)GlcNAc
# Method in brief: as §1
# [26] = target: Gal(b1-4)GlcNAc(b1-3)Gal(b1-4)GlcNAc(b1-3)Gal(b1-4)GlcNAc(b1-2)Man(a1-3)[Gal(b1-4)GlcNAc(b1-3)Gal(b1-4)GlcNAc(b1-3)Gal(b1-4)GlcNAc(b1-2)Man(a1-6)]Man(b1-4)GlcNAc(b1-4)GlcNAc
# Method in brief: as §1
# [27] = target: Gal(b1-4)GlcNAc(b1-3)Gal(b1-4)GlcNAc(b1-3)Gal(b1-4)GlcNAc(b1-2)[Gal(b1-4)GlcNAc(b1-3)Gal(b1-4)GlcNAc(b1-3)Gal(b1-4)GlcNAc(b1-6)]Man(a1-6)[Gal(b1-4)GlcNAc(b1-3)Gal(b1-4)GlcNAc(b1-3)Gal(b1-4)GlcNAc(b1-2)Man(a1-3)]Man(b1-4)GlcNAc(b1-4)[Fuc(a1-6)]GlcNAc
# Method in brief: as §1
# [28] = target: Gal(b1-4)GlcNAc(b1-6)GalNAc
# Method in brief: as §1
# [29] = target: Gal3S6S(b1-4)GlcNAc
# Method in brief: as §1
# [30] = target: Gal4S6S(b1-4)GlcNAc
# Method in brief: as §1
binder,measurement,setting,value
"SUN4P (Saccharomyces cerevisiae), P53616 (protein) MGSSHHHHHHSSGLVPRGSHNGSIYGDLADFSGPYEKFEDGTIPCGQFPSGQGVIPISWLDEGGWSGVENTDTSTGGSCKEGSYCSYACQPGMSKTQWPSDQPSDGRSIGGLLCKDGYLYRSNTDTDYLCEWGVDAAYVVSELSNDVAICLTDYPGTENMVIPTYVQAGDSLPLTVVDQDTYYTWQGLKTSAQYYVNNAGISVEDACVWGSSSSGVGNWAPLNFGAGSSDGVAYLSLIPNPNNGNALNFNVKIVAADDSSTVNGECIYENGSFSGGSDGCTVSVTAGKAKFVLYN",glycan array binding signal (z-score),[1],-1.15
same,glycan array binding signal (z-score),[2],-0.39
same,glycan array binding signal (z-score),[3],-0.72
same,glycan array binding signal (z-score),[4],-0.667
same,glycan array binding signal (z-score),[5],-0.351
same,glycan array binding signal (z-score),[6],1.81
same,glycan array binding signal (z-score),[7],-0.881
same,glycan array binding signal (z-score),[8],-0.545
same,glycan array binding signal (z-score),[9],1.77
same,glycan array binding signal (z-score),[10],-0.029
same,glycan array binding signal (z-score),[11],-0.2
same,glycan array binding signal (z-score),[12],0.046
same,glycan array binding signal (z-score),[13],1.8
same,glycan array binding signal (z-score),[14],2.6
same,glycan array binding signal (z-score),[15],7.07
same,glycan array binding signal (z-score),[16],11.2
same,glycan array binding signal (z-score),[17],-0.318
same,glycan array binding signal (z-score),[18],-0.366
same,glycan array binding signal (z-score),[19],-0.852
same,glycan array binding signal (z-score),[20],2.11
same,glycan array binding signal (z-score),[21],2.79
same,glycan array binding signal (z-score),[22],-0.274
same,glycan array binding signal (z-score),[23],-0.054
same,glycan array binding signal (z-score),[24],0.051
same,glycan array binding signal (z-score),[25],-0.671
same,glycan array binding signal (z-score),[26],0.667
same,glycan array binding signal (z-score),[27],2.41
same,glycan array binding signal (z-score),[28],-0.068
same,glycan array binding signal (z-score),[29],1.73
same,glycan array binding signal (z-score),[30],0.289
